Laboratory results taken from PubChem BioAssay.
Results filed as inconclusive are left out. Active and inactive are the calls of the source.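 The calls were made as follows, unless noted: active = efflux inhibition above 0.42, the validation set average plus 4 SD; inconclusive = no clear call, values can overlap the other calls; inactive = the rest.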

Experiments:
[1] = yeast TOR pathway RPL19A-GFP modulators, primary screen, cell-based, S. cerevisiae, multiplex flow cytometry (AID 1862; in the data active = percent of DMSO control GFP below about 86%;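 also: lower values mimic rapamycin by blocking the RPL19A rise seen in DMSO cells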); conditions: S. cerevisiae RPL19A-GFP strain, flow cytometry fluorescence, 3 h; at 10 µM; stronger effect = lower value
[2] = modulators of MEP2-GFP levels in yeast, primary screen, S. cerevisiae, multiplex flow cytometry (AID 1867;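 active = GFP response, as percent of the DMSO control, above the screen-wide mean plus 3 SD, about 139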;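 also: median GFP channel fluorescence of barcode-gated MEP2-GFP cells measured by flow cytometry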); conditions: S. cerevisiae MEP2-GFP strain, 3 h, at 10 µM, stronger effect = higher value, 100% means same as DMSO wells
[3] = modulators of CIT2-GFP expression in yeast, primary screen, S. cerevisiae, GFP fusion, multiplex flow cytometry (AID 1870;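 active = percent response above a set limit, the screen-wide mean plus 3 SD, cut at about 130% in these data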;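 also: barcoded CIT2-GFP strain pooled with four other GFP strains with rapamycin as positive control; median GFP fluorescence per well over plate mean of DMSO wells so 100% = DMSO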); conditions: 3 h, at 10 µM, stronger effect = higher value
[4] = modulators of LAP4-GFP expression in yeast, primary screen, S. cerevisiae, multiplex flow cytometry (AID 1873;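 active = GFP signal, as percent of the solvent control, above the screen mean plus 3 SD, about 149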); conditions: 3 h, at 10 µM, stronger effect = higher value
[5] = modulators of AGP1-GFP expression in yeast TOR pathway, primary screen, cell-based, multiplex flow cytometry, S. cerevisiae (AID 1887;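 active = GFP signal above the screen-wide mean plus 3 SD, that is over about 124.5% of the solvent control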;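 also: AGP1-GFP fusion strain of S. cerevisiae within a five-strain barcoded multiplex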); conditions: 3 h, at 10 µM, stronger effect = higher value
[6] = inhibitors of CD8+ T cell-vesicle binding, pilot screen, LFA-1/ICAM-1 modulator project, MLPCN validation set, flow cytometry (AID 2523;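 active = response below a set limit, under 55% cells CD8-positive and vesicle-bound, and CD8 cells' 90th-percentile brightness under 279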;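 as to vesicle binding response: mean PE anti-B7-1 fluorescence of CD8+ cells relative to row control; 100% = QL9-loaded vesicles with DMSO vehicle in the same plate row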); conditions: 2C mouse CD8+ T cells, at 7 µM, stronger effect = lower value; double positive events: measured here: CD8+/vesicle+ event percentage
[7] = molecular target: Integrin beta-1 (Homo sapiens) + Integrin alpha-4 (Homo sapiens) (UniProt P13612+P05556); experiment: inhibition of HUTS-21 binding to VLA-4, pilot screen, VLA-4 allosteric modulator project, U937 cells, HUTS-21 mAb, flow cytometry, validation set (AID 2674;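 active = inhibition above 50%, about 3 SD of the validation set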;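 also: antibody binding induced by the VLA-4 ligand LDV present at three times its Kd; 0% = LDV ligand with antibody and no compound and 100% = antibody without LDV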); conditions: HUTS-21 LIBS mAb binding, at 6.7 µM, stronger effect = higher value, binding induced by LDV ligand
Chain of Integrin beta-1 (Homo sapiens) + Integrin alpha-4 (Homo sapiens) (P05556 whole entry, looked up): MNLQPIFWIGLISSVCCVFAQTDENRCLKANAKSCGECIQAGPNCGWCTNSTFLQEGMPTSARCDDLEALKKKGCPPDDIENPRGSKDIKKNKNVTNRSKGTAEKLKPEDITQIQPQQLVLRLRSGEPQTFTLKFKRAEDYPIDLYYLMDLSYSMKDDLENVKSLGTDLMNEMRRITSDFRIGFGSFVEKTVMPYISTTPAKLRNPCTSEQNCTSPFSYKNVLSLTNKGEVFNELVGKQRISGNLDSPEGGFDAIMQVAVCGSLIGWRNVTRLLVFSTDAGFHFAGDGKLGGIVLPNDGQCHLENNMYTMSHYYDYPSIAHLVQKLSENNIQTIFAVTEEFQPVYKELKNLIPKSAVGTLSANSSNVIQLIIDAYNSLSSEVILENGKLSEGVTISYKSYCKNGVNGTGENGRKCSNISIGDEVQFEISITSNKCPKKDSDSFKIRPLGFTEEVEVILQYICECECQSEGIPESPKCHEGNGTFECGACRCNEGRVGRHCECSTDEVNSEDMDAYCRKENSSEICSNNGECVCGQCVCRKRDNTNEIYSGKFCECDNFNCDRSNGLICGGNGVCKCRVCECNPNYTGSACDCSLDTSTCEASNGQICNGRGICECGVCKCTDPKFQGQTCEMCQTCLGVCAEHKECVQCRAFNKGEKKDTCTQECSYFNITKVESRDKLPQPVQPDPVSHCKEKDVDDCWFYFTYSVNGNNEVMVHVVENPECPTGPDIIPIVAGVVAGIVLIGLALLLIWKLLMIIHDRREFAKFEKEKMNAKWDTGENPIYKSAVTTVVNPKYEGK
Chain of Integrin beta-1 (Homo sapiens) + Integrin alpha-4 (Homo sapiens) (P13612 whole entry, looked up): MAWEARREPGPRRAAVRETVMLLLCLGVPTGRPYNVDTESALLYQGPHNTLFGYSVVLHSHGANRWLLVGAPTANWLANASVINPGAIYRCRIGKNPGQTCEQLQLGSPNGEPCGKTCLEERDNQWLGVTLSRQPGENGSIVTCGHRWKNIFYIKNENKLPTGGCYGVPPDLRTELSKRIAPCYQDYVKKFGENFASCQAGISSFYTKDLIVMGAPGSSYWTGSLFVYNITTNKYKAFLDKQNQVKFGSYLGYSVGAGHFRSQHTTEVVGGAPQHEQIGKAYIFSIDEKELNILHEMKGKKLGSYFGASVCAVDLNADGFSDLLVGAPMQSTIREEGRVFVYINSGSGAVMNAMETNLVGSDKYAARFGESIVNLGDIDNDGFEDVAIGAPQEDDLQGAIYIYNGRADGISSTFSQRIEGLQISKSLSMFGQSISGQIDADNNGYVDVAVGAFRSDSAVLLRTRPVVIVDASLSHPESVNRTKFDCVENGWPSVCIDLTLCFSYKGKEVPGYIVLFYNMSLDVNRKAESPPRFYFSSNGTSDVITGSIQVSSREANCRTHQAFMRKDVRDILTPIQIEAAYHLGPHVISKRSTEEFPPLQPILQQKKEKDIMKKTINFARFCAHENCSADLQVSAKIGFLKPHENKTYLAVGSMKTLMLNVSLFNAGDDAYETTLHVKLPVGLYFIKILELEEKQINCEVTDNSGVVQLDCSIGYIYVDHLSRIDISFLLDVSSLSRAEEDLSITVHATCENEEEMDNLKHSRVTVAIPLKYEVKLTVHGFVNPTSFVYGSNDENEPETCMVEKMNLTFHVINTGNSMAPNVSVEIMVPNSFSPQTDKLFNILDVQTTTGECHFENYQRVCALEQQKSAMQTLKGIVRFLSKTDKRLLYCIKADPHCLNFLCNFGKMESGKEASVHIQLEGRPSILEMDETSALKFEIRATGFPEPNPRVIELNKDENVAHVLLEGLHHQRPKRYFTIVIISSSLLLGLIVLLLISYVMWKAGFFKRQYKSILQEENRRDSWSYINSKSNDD

[8] = superoxide lowering in aged yeast cells, pilot screen, validation compound set (AID 2706;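 active = superoxide response below 65% of plate, a cut near 3 SD across the whole screen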;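 also: yeast exposed to compound for one week at 30 degrees C before staining; 100% = mean of all compound wells on the same plate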); conditions: S. cerevisiae aging, superoxide DHE fluorescence; at 10 µM, stronger effect = lower value
[9] = molecular target: Beta-adrenergic receptor kinase 1 (Homo sapiens) (UniProt P25098); experiment: GRK2 binders displacing RNA aptamer, biochemical, validation, human GRK2, bead flow cytometry (AID 488806;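 active = aptamer binding inhibition above 30%, about 3 SD of noise from non-fluorescent compounds; inactive = inhibition at or below 30%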); conditions: bead-bound GRK2, FAM-aptamer displacement, at 10 µM, stronger effect = higher value
Chain of Beta-adrenergic receptor kinase 1 (Homo sapiens) (P25098 whole entry, looked up): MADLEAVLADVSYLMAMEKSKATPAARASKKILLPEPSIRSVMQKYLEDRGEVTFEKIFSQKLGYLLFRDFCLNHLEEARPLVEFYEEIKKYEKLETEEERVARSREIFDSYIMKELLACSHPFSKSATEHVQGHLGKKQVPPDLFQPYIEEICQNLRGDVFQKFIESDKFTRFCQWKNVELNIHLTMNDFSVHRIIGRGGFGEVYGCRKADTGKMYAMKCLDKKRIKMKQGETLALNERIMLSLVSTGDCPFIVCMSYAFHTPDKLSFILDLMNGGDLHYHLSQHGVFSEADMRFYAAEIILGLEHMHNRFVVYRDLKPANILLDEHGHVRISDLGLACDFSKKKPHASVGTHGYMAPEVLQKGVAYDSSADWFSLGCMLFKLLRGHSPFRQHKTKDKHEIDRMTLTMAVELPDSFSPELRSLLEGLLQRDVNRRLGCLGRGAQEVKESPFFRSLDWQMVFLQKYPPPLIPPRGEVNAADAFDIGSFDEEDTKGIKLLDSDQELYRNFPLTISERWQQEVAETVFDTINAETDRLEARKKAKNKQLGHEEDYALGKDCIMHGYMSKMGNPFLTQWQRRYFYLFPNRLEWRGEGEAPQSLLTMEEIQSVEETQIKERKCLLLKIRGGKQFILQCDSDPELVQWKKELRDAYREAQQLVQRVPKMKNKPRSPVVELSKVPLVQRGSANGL

[10] = molecular target: AP-2 complex subunit beta (Homo sapiens) (UniProt P63010); experiment: inhibitors of arrestin peptide binding to AP2, pilot screen, biochemical, validation set, GST-AP2 beads, flow cytometry (AID 504541;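 active = inhibition above 54%, about 3 SD of non-fluorescent compounds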;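 also: AP2 carries R879A mutation and is captured from E. coli lysate; bead-bound FITC arrestin peptide fluorescence measuring arrestin peptide binding to AP2; 0% = DMSO wells and 100% = excess unlabeled arrestin peptide control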); conditions: FITC arrestin peptide, at 10 µM, stronger effect = higher value, AP2 beta2 appendage fragment, R879A mutant
Chain of AP-2 complex subunit beta (Homo sapiens) (P63010 whole entry, looked up, the tested form may be a part, one chain of several): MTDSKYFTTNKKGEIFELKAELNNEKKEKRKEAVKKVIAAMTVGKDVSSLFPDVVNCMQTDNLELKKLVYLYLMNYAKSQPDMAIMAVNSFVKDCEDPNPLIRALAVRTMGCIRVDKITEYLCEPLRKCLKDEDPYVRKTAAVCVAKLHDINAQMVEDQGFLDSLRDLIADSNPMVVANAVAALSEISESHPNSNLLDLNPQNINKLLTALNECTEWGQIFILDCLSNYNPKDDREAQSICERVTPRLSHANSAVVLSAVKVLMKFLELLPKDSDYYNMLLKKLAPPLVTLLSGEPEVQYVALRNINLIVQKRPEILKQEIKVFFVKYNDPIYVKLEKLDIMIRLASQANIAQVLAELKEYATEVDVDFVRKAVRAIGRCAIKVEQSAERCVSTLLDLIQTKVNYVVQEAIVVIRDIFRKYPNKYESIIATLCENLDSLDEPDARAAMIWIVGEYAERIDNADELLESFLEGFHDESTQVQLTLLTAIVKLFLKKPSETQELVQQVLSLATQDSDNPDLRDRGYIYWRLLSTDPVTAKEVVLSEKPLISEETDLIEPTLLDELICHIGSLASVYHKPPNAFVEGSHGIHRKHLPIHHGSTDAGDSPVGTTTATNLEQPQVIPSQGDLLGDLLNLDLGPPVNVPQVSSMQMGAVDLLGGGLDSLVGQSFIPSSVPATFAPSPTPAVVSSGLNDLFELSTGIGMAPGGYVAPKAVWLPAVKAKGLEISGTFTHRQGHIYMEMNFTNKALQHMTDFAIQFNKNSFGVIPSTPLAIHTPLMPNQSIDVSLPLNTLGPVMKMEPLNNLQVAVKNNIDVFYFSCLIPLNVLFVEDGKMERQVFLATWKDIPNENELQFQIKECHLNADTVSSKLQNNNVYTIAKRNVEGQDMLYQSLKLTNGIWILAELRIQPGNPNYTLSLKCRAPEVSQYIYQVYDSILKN

[11] = yeast V-ATPase proton transport modulators, S. cerevisiae, pHLuorin, HTS validation (AID 504600; in the data active = response above about 15%;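 also: plate controls were DMSO for no effect and reference compound for full effect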); conditions: S. cerevisiae pHLuorin cytosolic pH, at 10 µM, stronger effect = higher value
[12] = tested on: anti-desmoglein-3 scFv antibody binding to human DSG3; experiment: inhibitors of anti-DSG3 scFv binding to DSG3, pilot screen, biochemical, validation compound set, bead-based, flow cytometry (AID 588368;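 active = binding below the plate cutoff, the plate median minus 3 SD, with a reading above zero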;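 also: signal is the median channel fluorescence of bead-bound GFP antibody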); conditions: Protein G beads, DSG3-Fc, scFv-GFP binding, at 10 µM, stronger effect = lower value
[13] = inhibitors of fungal efflux pumps CDR1, CDR2, MDR1, pilot screen, validation compound set, multiplex, phenotypic (AID 588506);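 also: Nile Red retained in cells so higher fluorescence means more efflux inhibition; 0 = negative control wells and 1 = enniatin B 25 µM full block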; conditions: S. cerevisiae pump-expressing triplex, Nile Red efflux flow cytometry; at 10 µM; stronger effect = higher value; the pumps come from Candida albicans
[14] = molecular target: ATP-binding cassette sub-family B member 6 (Homo sapiens) (UniProt Q9NP58); experiment: ABCB6 transporter inhibitors, pilot screen, K562-ABCB6 cells, flow cytometry, validation set (AID 588550;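 active = inhibition above the screen-wide mean plus 3 SD, about 51%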;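 also: 0% = DMSO wells and 100% = benzethonium chloride 70 µM positive control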); conditions: K562-ABCB6 porphyrin accumulation, 1 h, at 10 µM, stronger effect = higher value
Chain of ATP-binding cassette sub-family B member 6 (Homo sapiens) (Q9NP58 whole entry, looked up): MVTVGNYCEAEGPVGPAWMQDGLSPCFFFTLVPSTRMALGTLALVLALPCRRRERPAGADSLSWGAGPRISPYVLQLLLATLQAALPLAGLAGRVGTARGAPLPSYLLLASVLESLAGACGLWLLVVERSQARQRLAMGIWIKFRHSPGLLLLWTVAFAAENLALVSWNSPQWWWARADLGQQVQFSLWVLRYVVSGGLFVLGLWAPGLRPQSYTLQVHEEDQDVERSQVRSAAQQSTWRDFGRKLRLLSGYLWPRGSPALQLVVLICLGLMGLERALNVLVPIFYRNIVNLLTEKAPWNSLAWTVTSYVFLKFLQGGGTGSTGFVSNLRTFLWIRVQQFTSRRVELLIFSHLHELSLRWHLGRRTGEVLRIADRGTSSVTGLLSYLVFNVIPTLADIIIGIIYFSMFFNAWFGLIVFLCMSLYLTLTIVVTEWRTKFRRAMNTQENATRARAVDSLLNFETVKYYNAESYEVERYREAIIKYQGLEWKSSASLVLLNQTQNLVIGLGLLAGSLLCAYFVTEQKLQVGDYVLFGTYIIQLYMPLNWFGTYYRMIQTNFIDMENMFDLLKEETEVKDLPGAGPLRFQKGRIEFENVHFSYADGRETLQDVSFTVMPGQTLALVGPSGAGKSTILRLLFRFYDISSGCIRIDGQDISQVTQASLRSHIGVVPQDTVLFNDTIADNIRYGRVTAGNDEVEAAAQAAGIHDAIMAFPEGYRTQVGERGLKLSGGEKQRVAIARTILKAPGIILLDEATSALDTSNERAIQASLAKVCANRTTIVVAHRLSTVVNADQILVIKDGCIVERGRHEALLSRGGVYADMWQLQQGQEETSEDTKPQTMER

[15] = promoters of myeloid differentiation in arrested cells, primary screen, cell-based, GFP/MAC1 double positive, flow cytometry, validation set (AID 588685;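 active = differentiation response of at least 50%, scaled between solvent and reference control, from cells with both markers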;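 also: compound exposure lasts four days before antibody staining and flow analysis; 0% = DMSO wells and 100% = 5 µM fulvestrant positive control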); conditions: ER-HoxA9 marrow cells, stronger effect = higher value, normalized: vehicle 0, fulvestrant 100

SMILES	percent of DMSO control GFP [1]	GFP response vs DMSO [2]	percent response of DMSO control [3]	GFP response vs DMSO [4]	GFP response, % of DMSO [5]	double positive events [6] [%]	vesicle binding response [6]	inhibition [7]	superoxide response (% of plate) [8]	aptamer binding inhibition [9]	inhibition [10]	response [11]	binding (% of control) [12]	efflux inhibition (fraction of control) [13]	inhibition [14]	differentiation response [15]
OC(CCN1CCCCC1)(c1ccccc1)C1CCCCC1 (stereo not drawn)	107% (inactive)	102% (inactive)	108% (inactive)	106% (inactive)	105% (inactive)	40.6	185% (inactive)	0% (inactive)	97.3% (inactive)	-3% (inactive)	-9.7% (inactive)	-2.57% (inactive)	108% (inactive)	-0.05 (inactive)	5% (inactive)	-8.27% (inactive)
CCOC(=O)C1(CCCc2ccccc2)CCN(C2CCN(C(C)=O)CC2)CC1	97.1% (inactive)	101% (inactive)	99.8% (inactive)	92.3% (inactive)	92.4% (inactive)	52	138% (inactive)	-12.4% (inactive)	103% (inactive)	9% (inactive)	12.5% (inactive)	-6.58% (inactive)	109% (inactive)	0.37 (inactive)	9% (inactive)	-13.1% (inactive)
CC1(C)NC(C(=O)O)Cc2c1[nH]c1ccccc21 (stereo not drawn)	112% (inactive)	106% (inactive)	109% (inactive)	98.4% (inactive)	105% (inactive)	62.5	175% (inactive)	5.36% (inactive)	97.5% (inactive)	1% (inactive)	14.4% (inactive)	-1.17% (inactive)	112% (inactive)	0.1 (inactive)	8% (inactive)	-16.4% (inactive)
CN1C(=O)C(O)(CC(=O)c2ccccc2O)c2cc(Br)ccc21 (stereo not drawn)	100% (inactive)	107% (inactive)	109% (inactive)	115% (inactive)	106% (inactive)	57.7	199% (inactive)	16.6% (inactive)	101% (inactive)	0% (inactive)	4.33% (inactive)	0.66% (inactive)	99% (inactive)	-0.09 (inactive)	9% (inactive)	7.87% (inactive)
COc1ccc2[nH]cc(C(=O)CCl)c2c1	103% (inactive)	98.9% (inactive)	102% (inactive)	100% (inactive)	102% (inactive)	64.8	172% (inactive)	-3.04% (inactive)	101% (inactive)	4% (inactive)	24.1% (inactive)	-6.9% (inactive)	98.2% (inactive)	-0.01 (inactive)	3% (inactive)	0% (inactive)
COc1ccc([C@@H]2Sc3ccccc3N(CCN(C)C)C(=O)[C@@H]2OC(C)=O)cc1	104% (inactive)	102% (inactive)	105% (inactive)	93.3% (inactive)	101% (inactive)	62.9	200% (inactive)	-0.24% (inactive)	101% (inactive)	-1% (inactive)	5.2% (inactive)	-4.23% (inactive)	99.1% (inactive)	0.03 (inactive)	-227% (inactive)	-8.27% (inactive)
C[C@H]1C[C@H]2[C@@H]3CCC4=CC(=O)C=C[C@]4(C)[C@@]3(Cl)[C@@H](O)C[C@]2(C)[C@@]1(O)C(=O)CO	101% (inactive)	103% (inactive)	106% (inactive)	103% (inactive)	98.8% (inactive)	53.7	190% (inactive)	4.42% (inactive)	85.2% (inactive)	2% (inactive)	-8.65% (inactive)	4.84% (inactive)	96.9% (inactive)	-0.24 (inactive)	6% (inactive)	-9.89% (inactive)
CC(=O)OCC(=O)C1=CCC2C3CCC4=CC(=O)C=CC4(C)C3(F)C(OC(C)=O)CC12C (stereo not drawn)	99.8% (inactive)	101% (inactive)	106% (inactive)	84.3% (inactive)	105% (inactive)	59	180% (inactive)	6.29% (inactive)	87.6% (inactive)	7% (inactive)	-3.56% (inactive)	6.47% (inactive)	96.2% (inactive)	0.18 (inactive)	9% (inactive)	-11.5% (inactive)
Cc1ccc(C(CC(=O)NCc2ccco2)c2ccc(OC(C)C)cc2)cc1 (stereo not drawn)	99.8% (inactive)	106% (inactive)	96.9% (inactive)	103% (inactive)	96.9% (inactive)	60.4	165% (inactive)	-138% (inactive)	103% (inactive)	2% (inactive)	37.9% (inactive)	-2.51% (inactive)	97.7% (inactive)	0.67 (active)	12% (inactive)	-6.66% (inactive)
CC(=O)Oc1ccc2occ(/C=N/c3cc(=O)[nH]c(=S)[nH]3)c(=O)c2c1	98% (inactive)	102% (inactive)	96.9% (inactive)	91.3% (inactive)	98.5% (inactive)	66.1	181% (inactive)	7.22% (inactive)	90.5% (inactive)	1% (inactive)	25.5% (inactive)	-8.27% (inactive)	103% (inactive)	0.33 (inactive)	10% (inactive)	40.2% (inactive)
CC(C)(C)NC[C@H](O)COc1nsnc1N1CCOCC1	94.4% (inactive)	136% (inactive)	108% (inactive)	78.7% (inactive)	93.1% (inactive)	70.5	173% (inactive)	17.1% (inactive)	91.1% (inactive)	3% (inactive)	-3.6% (inactive)	4.73% (inactive)	96.3% (inactive)	0.05 (inactive)	9% (inactive)	-0.82% (inactive)
CCCOc1ccc(-c2cc(C(=O)NCC3CCCO3)c3ccccc3n2)cc1 (stereo not drawn)	99.5% (inactive)	102% (inactive)	91% (inactive)	105% (inactive)	84.4% (inactive)	55.9	199% (inactive)	13.8% (inactive)	91.2% (inactive)	1% (inactive)	-3.49% (inactive)	6.44% (inactive)	97.3% (inactive)	0.18 (inactive)	12% (inactive)	7.87% (inactive)
CC(C)NCC(O)COc1ccc(CCOCC2CC2)cc1 (stereo not drawn)	103% (inactive)	102% (inactive)	109% (inactive)	111% (inactive)	108% (inactive)	63.7	215% (inactive)	-10.5% (inactive)	93.3% (inactive)	-6% (inactive)	-20.5% (inactive)	9.7% (inactive)	103% (inactive)	0.03 (inactive)	-3% (inactive)	7.13% (inactive)
C=CCc1ccccc1OCC(O)CNC(C)C (stereo not drawn)	103% (inactive)	107% (inactive)	104% (inactive)	108% (inactive)	118% (inactive)	61.2	209% (inactive)	-11.3% (inactive)	96.7% (inactive)	-32% (inactive)	-4.94% (inactive)	0.57% (inactive)	107% (inactive)	0.12 (inactive)	-2% (inactive)	-11.9% (inactive)
COC(=O)CN1CC(=O)N(c2ccccc2)C1=S	101% (inactive)	106% (inactive)	97.9% (inactive)	100% (inactive)	95.8% (inactive)	59.2	171% (inactive)	6.29% (inactive)	97.2% (inactive)	1% (inactive)	9.42% (inactive)	4.12% (inactive)	106% (inactive)	0.22 (inactive)	-19% (inactive)	6.26% (inactive)
CCc1c(C)c2ccc(OCC(=O)OC(C)C)c(C)c2oc1=O	98.1% (inactive)	96.9% (inactive)	93% (inactive)	89.3% (inactive)	88.5% (inactive)	57.1	142% (inactive)	7.22% (inactive)	101% (inactive)	-3% (inactive)	19.5% (inactive)	3.44% (inactive)	101% (inactive)	0.29 (inactive)	8% (inactive)	-18% (inactive)
NC(=O)c1c(-c2ccccc2)oc2ccc(O)cc12	100% (inactive)	97.9% (inactive)	90% (inactive)	100% (inactive)	98.5% (inactive)	66.7	260% (inactive)	14.7% (inactive)	90.9% (inactive)	0% (inactive)	-7.96% (inactive)	-1.1% (inactive)	102% (inactive)	-0.09 (inactive)	10% (inactive)	-13.1% (inactive)
Cc1ccc2c(c1)c1c3n2CCCNC3CCC1 (stereo not drawn)	103% (inactive)	106% (inactive)	107% (inactive)	95.4% (inactive)	94% (inactive)	63.9	229% (inactive)	10% (inactive)	85.7% (inactive)	-4% (inactive)	-3% (inactive)	3.62% (inactive)	111% (inactive)	-0.05 (inactive)	9% (inactive)	-3.43% (inactive)
COCCOC(=O)c1c(C)oc2ccc(OCc3cc(C(=O)OC)oc3C)cc12	97.6% (inactive)	102% (inactive)	93.9% (inactive)	101% (inactive)	98.1% (inactive)	52.6	202% (inactive)	10.9% (inactive)	93.4% (inactive)	0% (inactive)	-4.42% (inactive)	26.8% (active)	98.7% (inactive)	0.06 (inactive)	4% (inactive)	-11.5% (inactive)
C[C@]12CC[C@H]3C(=CCc4cc(O)ccc43)[C@@H]1CCC2=O	101% (inactive)	94.8% (inactive)	90% (inactive)	110% (inactive)	92.1% (inactive)	59.4	172% (inactive)	7.22% (inactive)	102% (inactive)	7% (inactive)	2.28% (inactive)	-1.47% (inactive)	103% (inactive)	0.25 (inactive)	4% (inactive)	1.41% (inactive)
COCCn1c(/C=C/c2ccccc2)nc2ccccc21	96.8% (inactive)	101% (inactive)	93% (inactive)	93.3% (inactive)	87.9% (inactive)	59.7	149% (inactive)	1.62% (inactive)	92.6% (inactive)	2% (inactive)	10.5% (inactive)	0.08% (inactive)	105% (inactive)	0.22 (inactive)	6% (inactive)	-5.05% (inactive)
Cc1cc(OC(C(=O)O)c2ccccc2)c2c(C)c(Cc3ccccc3)c(=O)oc2c1 (stereo not drawn)	103% (inactive)	98.9% (inactive)	97.9% (inactive)	100% (inactive)	95.1% (inactive)	54.5	160% (inactive)	-3.04% (inactive)	115% (inactive)	2% (inactive)	1.35% (inactive)	5.52% (inactive)	95.4% (inactive)	-0.05 (inactive)	7% (inactive)	-3.43% (inactive)
COc1ccc(CCNC(=S)NC(=O)/C=C/c2ccc(C)cc2)cc1OC	101% (inactive)	107% (inactive)	106% (inactive)	103% (inactive)	95.4% (inactive)	51.6	136% (inactive)	3.49% (inactive)	98.2% (inactive)	2% (inactive)	13.3% (inactive)	-1.1% (inactive)	106% (inactive)	0.22 (inactive)	4% (inactive)	-8.27% (inactive)
